Several values for one entry are separate records, joined by “and”; a condition that tells them apart may be missing. Identical values can stand only once. Values without a mark were called inactive. Records with an inconclusive call do not appear. Entries that show only a call come without a potency. Activity calls are given as the source filed them. Unless noted, calls come from the whole dose curve; as a rule, active = well fitted curve in the direction sought with a large enough effect; inconclusive = small, poorly fitted or top-dose-only effect, or another doubt; inactive = no such curve, though single readings can be large; an effect the other way counts as inactive or inconclusive.
Experiments:
[1] = target: Arylsulfatase A (Homo sapiens) (UniProt P15289); experiment: qHTS screen for enhancers of Arylsulfatase A (ASA1): LOPAC Validation Assay (AID 720538); note: potency is the fitted concentration of half-maximal effect
Procedure, shortened: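 Cell-based enhancement test: residual ASA activity in SV40-transformed I179S patient fibroblasts is measured by pNCS turnover (0.5mM final, 14h, room temperature) following 48h compound incubation; higher fluorescence indicates activation.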

[2] = qHTS for compounds that reverse cellular toxicity of Amyloid beta (A-beta) peptide in yeast: LOPAC Validation Assay (AID 720559)
Procedure, shortened: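 Here, A-beta-toxic yeast grow with test compounds at 30 C for 48 hr before optical density at 600 nm is recorded; data are normalized against DMSO and the FeCl3-clioquinol control.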

[3] = qHTS for Activators of Parkin Expression: LOPAC Validation Assay (NLuc Reporter) (AID 720572)
Procedure, shortened: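 Compound effects on Parkin promoter activity were measured as NanoLuc luminescence after 24 h at 37 C. The neuronal reporter line also carried FLuc, which was read first. LOPAC compounds were tested at 7 concentrations, with normalization to DMSO (0%) and positive control (100%).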

[4] = qHTS for Activators of Parkin Expression: LOPAC Validation Assay (FLuc Reporter) (AID 720573)
Procedure, shortened: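 Readout is FLuc luminescence from neuronal reporter cells (Parkin promoter, FLuc plus NLuc) after 24 h compound exposure in dose response. Values normalized to neutral DMSO and positive-control compounds.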

[5] = target: T1, Hexokinase-4 (Homo sapiens) + Glucokinase regulatory protein (Homo sapiens) (UniProt P35557+Q14397); experiment: qHTS assay for inhibitors of recombinant human GCK-GKRP interaction: Diaphorase-coupled assay (AID 743205)
Procedure, shortened: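 Signal derives from resorufin generated by diaphorase, linked to GCK turnover of glucose (5 mM) and ATP (0.4 mM). Enzyme complex was added after a 20-minute compound preincubation and monitored for 30 minutes.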

[6] = target: T1, Hexokinase-4 (Homo sapiens) + Glucokinase regulatory protein (Homo sapiens); experiment: qHTS assay for inhibitors of recombinant human GCK-GKRP interaction: ADP-Glo assay (AID 743206)
Procedure, shortened: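 Pin-transferred compounds meet a 15 nM GST-GCK/15 nM FLAG-GKRP/2 uM S6P mix (dispense concentrations). ATP is then added to 0.4 mM final with 5 mM glucose, and the reaction runs 60 min at room temperature. ADP is quantified luminescently.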

[7] = target: T1, Hexokinase-4 (Homo sapiens) + Glucokinase regulatory protein (Homo sapiens); experiment: qHTS assay for inhibitors of recombinant human GCK-GKRP interaction: HTRF assay (AID 743207)
Procedure, shortened: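 Titration screening format: recombinant GST-GCK and FLAG-GKRP at 5 nM, S6P at 2 uM, labelled anti-tag antibodies, 60 min at RT, dual-wavelength HTRF readout.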

[8] = qHTS assay for small molecule agonists of the antioxidant response element (ARE) signaling pathway measured by Nrf2-dependant transcriptional activity (AID 720636; active = well fitted curve in the direction sought with a large enough effect in the repeat runs; an effect the other way counts as inactive or inconclusive;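 note: HepG2 cells with an ARE-driven luciferase reporter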)
Procedure, shortened: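 In HepG2 cells engineered with an Nrf2-responsive luciferase gene, ARE induction was quantified as luminescence after 16 hr compound treatment at 37 C.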

[9] = qHTS assay for small molecule antagonists of the retinoid-related orphan receptor gamma (ROR-gamma) signaling pathway - cell viability counter screen (AID 720652; active = well fitted curve in the direction sought with a large enough effect in the repeat runs; an effect the other way counts as inactive or inconclusive;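 note: CHO reporter cells with doxycycline-induced ROR-gamma expression; series mostly up to about 92 µM; compound exposure lasted 16 hr before ATP read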)
Procedure, shortened: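 ATP-based viability readout in the ROR-gamma reporter CHO cells after 16 hr compound exposure under doxycycline induction.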

[10] = qHTS assay for small molecule agonists of the antioxidant response element (ARE) signaling pathway measured by Nrf2-dependant transcriptional activity - cell viability counter screen (AID 720653; active = well fitted curve in the direction sought with a large enough effect in the repeat runs; an effect the other way counts as inactive or inconclusive); details: ARE-bla HepG2 viability, CellTiter-Glo ATP luminescence, 16 h; max response: hits give low values
Procedure, shortened: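 Cytotoxicity counter screen: intracellular ATP quantified by CellTiter-Glo luminescence in the same ARE-bla HepG2 plates, after 16 h compound exposure and a 2 h beta-lactamase substrate step.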

[11] = qHTS assay for cell viability of HEK293 cells (AID 743288); details: ATP luminescence (CellTiter-Glo), 18 h; max response: hits give low values; note: nearly all actives have a fitted effect of over 50% in size
Procedure, shortened: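 HEK293, 18 h, 37 C, ATP luminescence. Cells at 2,000/well were allowed at least 5 h to settle before dosing; CellTiter-Glo developed 30 min at RT.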

[12] = qHTS assay for cell viability of the p53RE-bla HCT-116 cell line (AID 743292); note: nearly all actives have a fitted effect of over 55% in size
Procedure, shortened: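 Intracellular ATP of p53RE-bla HCT-116 cells measured by luciferase luminescence following 16 h compound incubation at 37 C; DMSO-only wells served as vehicle controls.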

[13] = qHTS Assay for Identifying Gametocytocidal Compounds (AID 743244); note: potency is the fitted concentration of half-maximal effect;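 for max response: actives lower the fluorescent signal which means gametocytes are killed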; details: P. falciparum 3D7 stage III-V gametocytes, alamarBlue, 72 h; max response: hits give low values
Procedure, shortened: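 A resazurin-based viability read-out was applied to mature P. falciparum gametocytes: 72 h compound treatment, then 24 h dye incubation, with falling fluorescence signalling gametocytocidal effect.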

T1 sequence (P35557 whole entry, looked up): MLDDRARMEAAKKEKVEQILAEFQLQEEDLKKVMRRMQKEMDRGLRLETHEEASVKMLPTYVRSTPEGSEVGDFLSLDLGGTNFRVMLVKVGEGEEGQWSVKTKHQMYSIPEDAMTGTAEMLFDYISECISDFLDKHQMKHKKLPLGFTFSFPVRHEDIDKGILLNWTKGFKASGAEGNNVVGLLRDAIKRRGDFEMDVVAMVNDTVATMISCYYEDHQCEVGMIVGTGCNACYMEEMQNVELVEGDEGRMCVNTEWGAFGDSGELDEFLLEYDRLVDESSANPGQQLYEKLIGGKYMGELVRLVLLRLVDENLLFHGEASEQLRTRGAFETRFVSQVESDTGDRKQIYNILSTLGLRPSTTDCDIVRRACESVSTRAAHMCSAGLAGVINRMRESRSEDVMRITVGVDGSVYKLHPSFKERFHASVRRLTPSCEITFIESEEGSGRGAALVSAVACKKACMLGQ
T1 sequence (Q14397 whole entry, looked up): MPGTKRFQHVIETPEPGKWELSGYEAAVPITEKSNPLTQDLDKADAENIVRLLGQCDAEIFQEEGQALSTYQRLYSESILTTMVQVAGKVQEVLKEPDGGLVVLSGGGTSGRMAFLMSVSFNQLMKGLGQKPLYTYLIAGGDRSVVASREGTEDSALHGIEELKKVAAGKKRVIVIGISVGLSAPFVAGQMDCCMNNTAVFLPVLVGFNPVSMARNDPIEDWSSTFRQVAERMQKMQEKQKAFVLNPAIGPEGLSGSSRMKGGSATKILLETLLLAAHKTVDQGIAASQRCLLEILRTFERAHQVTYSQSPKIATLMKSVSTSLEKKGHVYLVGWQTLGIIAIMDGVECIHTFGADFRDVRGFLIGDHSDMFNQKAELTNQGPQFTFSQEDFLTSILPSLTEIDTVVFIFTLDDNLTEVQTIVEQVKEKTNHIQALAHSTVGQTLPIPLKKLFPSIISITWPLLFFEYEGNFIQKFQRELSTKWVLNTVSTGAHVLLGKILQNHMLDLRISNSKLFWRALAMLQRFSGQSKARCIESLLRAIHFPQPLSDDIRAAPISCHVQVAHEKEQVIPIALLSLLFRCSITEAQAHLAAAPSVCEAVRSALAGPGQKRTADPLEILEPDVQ
Arylsulfatase A (Homo sapiens), sequence (P15289 whole entry, looked up): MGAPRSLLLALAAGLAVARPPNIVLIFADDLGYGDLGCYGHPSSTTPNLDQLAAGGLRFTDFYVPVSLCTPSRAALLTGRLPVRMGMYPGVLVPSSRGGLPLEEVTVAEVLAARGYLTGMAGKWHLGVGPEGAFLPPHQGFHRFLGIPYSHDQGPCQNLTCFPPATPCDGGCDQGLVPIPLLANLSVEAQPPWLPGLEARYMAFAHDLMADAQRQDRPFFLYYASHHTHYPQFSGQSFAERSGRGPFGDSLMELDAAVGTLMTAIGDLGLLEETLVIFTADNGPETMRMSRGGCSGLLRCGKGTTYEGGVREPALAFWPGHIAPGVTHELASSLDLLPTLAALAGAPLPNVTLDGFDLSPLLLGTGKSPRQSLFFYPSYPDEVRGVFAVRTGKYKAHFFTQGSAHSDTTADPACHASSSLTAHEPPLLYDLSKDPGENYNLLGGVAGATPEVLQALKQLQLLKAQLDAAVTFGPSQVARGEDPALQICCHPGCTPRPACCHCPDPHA

| SMILES | Potency [1] | outcome [2] | Potency [3] | outcome [4] | outcome [5] | outcome [6] | Potency [7] | outcome [8] | outcome [9] | max response [10] | max response [11] | outcome [12] | max response [13] | Potency [13] |
| --- | --- | --- | --- | --- | --- | --- | --- | --- | --- | --- | --- | --- | --- | --- |
| COC(=O)[C@@H](N)Cc1ccc(O)c(O)c1 | 33.8 µM (active) | inactive | inactive | inactive | inactive | inactive | inactive |  |  |  |  |  |  |  |
| CCN(CC)CCCN(c1ccccc1)C1Cc2ccccc2C1 | inactive | inactive | inactive | inactive | inactive | inactive | inactive |  |  |  |  |  |  |  |
| CCCCNC(=O)NS(=O)(=O)c1ccc(C)cc1 | inactive | inactive | inactive | inactive | inactive | inactive | inactive | inactive | inactive | 6.42% and -5.96% | 2.43% and -13.2% | inactive |  |  |
| C[C@]12C=CC(=O)C=C1CC[C@H]1[C@@H]3C[C@@H](O)[C@](O)(C(=O)CO)[C@@]3(C)C[C@H](O)[C@@]12F | inactive | inactive | inactive | inactive | inactive | inactive | inactive | inactive |  | -0.0511% | -7.12% | inactive |  |  |
| CC(=O)[C@]1(O)Cc2c(O)c3c(c(O)c2[C@@H](O[C@H]2C[C@H](N)[C@H](O)[C@H](C)O2)C1)C(=O)c1ccccc1C3=O | inactive | inactive | inactive | inactive | inactive | inactive | inactive |  |  |  |  |  |  |  |
| c1cnc(N2CCN(Cc3ccc4c(c3)OCO4)CC2)nc1 | inactive | inactive | inactive | inactive | inactive | inactive | inactive |  |  |  |  |  |  |  |
| CN(C)C/C=C(/c1ccc(Br)cc1)c1cccnc1 | inactive | inactive | inactive | inactive | inactive | inactive | inactive |  |  |  |  |  |  |  |
| NC(N)=N/N=C/c1c(Cl)cccc1Cl | inactive | inactive | inactive | inactive | inactive | inactive | inactive |  |  |  |  |  |  |  |
| COc1ccc(CN(CCN(C)C)c2ccccn2)cc1 | inactive | inactive | inactive | inactive | inactive | inactive | inactive | inactive | inactive | -3.41% | -9.66% | inactive | -1.15% and 9.8% |  |
| C[C@]12CCC(=O)C=C1CC[C@@H]1[C@@H]2C(=O)C[C@@]2(C)[C@H]1CC[C@]2(O)C(=O)CO | inactive | inactive | inactive | inactive | inactive | inactive | inactive | inactive |  | -5.48% | -1.33% | inactive | -0.251% and -12.4% |  |
| OC(CCN1CCCCC1)(c1ccccc1)C1CCCCC1 (configuration not stated) | inactive | inactive | inactive | inactive | inactive | inactive | inactive |  |  |  |  |  |  |  |
| CC(C(=O)O)c1ccc(CC2CCCC2=O)cc1 (configuration not stated) | inactive | inactive | inactive | inactive | inactive | inactive | inactive |  |  |  |  |  | -0.912% and 17.1% |  |
| C[n+]1cc2c3c(ccc2c2ccc4cc5c(cc4c21)OCO5)OCO3 | inactive | inactive | inactive | inactive | inactive | inactive | inactive |  |  |  |  |  |  | 3.16 µM (active) |
| Cc1cc(C)c(/C=C2\C(=O)Nc3ccccc32)[nH]1 | inactive | inactive | inactive | inactive | inactive | inactive | inactive |  |  |  |  |  | -7.62% and 20.5% |  |
| CCN1CCc2nc(N)oc2CC1 | inactive | inactive | inactive | inactive | inactive | inactive | inactive |  |  |  |  |  | 11% and 14% |  |
| Cc1ccc(=O)n(-c2ccccc2)c1 | inactive | inactive | inactive | inactive | inactive | inactive | inactive |  |  |  |  |  | 6.86% and 22.4% |  |
| CC(=O)Oc1cc(C(C)C)c(OCCN(C)C)cc1C | inactive | inactive | inactive | inactive | inactive | inactive | inactive |  |  |  |  |  | 14.5% and 12.4% |  |
| CCn1ccnc1CC1COc2ccccc2O1 (configuration not stated) | inactive | inactive | inactive | inactive | inactive | inactive | inactive |  |  |  |  |  | 13.9% and 11.7% |  |
| Nc1c2c(nc3ccccc13)CCCC2O (configuration not stated) | inactive | inactive | inactive | inactive | inactive | inactive | inactive |  |  |  |  |  | -3.49% and -6.56% |  |
| CCCCNc1ccc(C(=O)OCCN(C)C)cc1 | inactive | inactive | inactive | inactive | inactive | inactive | inactive |  |  |  |  |  | -1.47% and 12.4% |  |
| c1ccc2c(c1)CCCC2C1=NCCN1 (configuration not stated) | inactive | inactive | inactive | inactive | inactive | inactive | inactive |  |  |  |  |  | -2.52% and 13.8% |  |
